According to the supplement of paper PMC3334620:
Whole data set: some 33,000 sequences, median “E-score (-0.5 to 0.5)” near -0.041, cut for the highest 2% near 0.37. The sample as a whole holds a higher share of the highest values than the screen did.

biological target: T1, Ecm22 (UniProt Q05958); experiment: PBM E-score (8-mer binding enrichment) (E-score (-0.5 to 0.5)); higher = stronger / more preferred TF binding; settings: protein concentration: 200 nM; construct: GST-full length
T1 sequence: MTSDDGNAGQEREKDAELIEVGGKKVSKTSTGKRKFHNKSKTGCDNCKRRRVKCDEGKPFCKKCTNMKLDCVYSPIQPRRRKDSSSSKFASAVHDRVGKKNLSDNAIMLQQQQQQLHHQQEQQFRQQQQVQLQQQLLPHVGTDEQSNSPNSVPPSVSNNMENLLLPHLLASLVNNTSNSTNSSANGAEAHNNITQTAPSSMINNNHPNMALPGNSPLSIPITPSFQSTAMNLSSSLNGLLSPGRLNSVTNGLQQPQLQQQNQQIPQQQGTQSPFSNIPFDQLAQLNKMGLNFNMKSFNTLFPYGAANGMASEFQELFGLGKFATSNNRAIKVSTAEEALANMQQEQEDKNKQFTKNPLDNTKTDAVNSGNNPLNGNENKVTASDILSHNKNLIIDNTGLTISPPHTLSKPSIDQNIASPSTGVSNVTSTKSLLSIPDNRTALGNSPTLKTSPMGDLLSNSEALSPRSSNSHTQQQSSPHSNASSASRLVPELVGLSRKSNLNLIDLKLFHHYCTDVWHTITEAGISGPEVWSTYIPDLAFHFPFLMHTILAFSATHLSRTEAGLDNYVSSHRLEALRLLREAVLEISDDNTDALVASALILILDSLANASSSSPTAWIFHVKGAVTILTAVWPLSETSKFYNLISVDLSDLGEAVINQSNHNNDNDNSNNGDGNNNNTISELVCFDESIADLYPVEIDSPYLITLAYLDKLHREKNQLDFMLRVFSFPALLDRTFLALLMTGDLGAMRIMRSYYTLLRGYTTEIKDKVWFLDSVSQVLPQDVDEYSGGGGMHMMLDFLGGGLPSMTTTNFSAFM
Description: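 Universal 'all 10-mer' protein binding microarrays (Agilent AMADID 015681) probed with GST-tagged S. cerevisiae TFs (full-length or DBD) made by in vitro transcription/translation (PURExpress), about 100-200 nM. Bound TF was detected with fluorescent anti-GST. Each ungapped 8-mer (which stands for itself and its reverse complement) is scored by the PBM enrichment score (E-score), a modified Wilcoxon-Mann-Whitney statistic from -0.5 to +0.5, computed with the Universal PBM Analysis Suite. Scale: above 0.35 generally sequence-specific binding.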

Row | Sequence | PBM E-score
1 | TCCGAGAA | 0.265
2 | CCAAGGGA | -0.0775
3 | AACGACAA | 0.41
4 | AACGCCGC | -0.00584
5 | GACTCGAC | 0.0219
6 | AACACAAT | -0.00044
7 | ACGAGGAT | 0.387
8 | TCTCCTAA | -0.203
9 | AGTTGAAC | 0.0747
10 | ATCGTACC | 0.479
11 | CTTTCTCA | 0.00463
12 | CTAGGAAA | -0.209
13 | TAAACGTA | 0.38
14 | TGACGAAA | 0.061
15 | AATAACAA | -0.0956
16 | CCCGTACA | 0.368
17 | ACTACTAG | -0.0821
18 | ACCGTGCG | 0.161
19 | ACGAGACT | 0.348
20 | ACGGAGGA | 0.151
21 | CGGGAACA | 0.165
22 | CGAAGGCG | 0.124
23 | ATACGAGC | 0.49
24 | AACGGCGA | 0.381
25 | CCGGAGGA | -0.171

Row | Sequence | PBM E-score
26 | ATAGTACG | 0.325
27 | CATCAGCC | -0.121
28 | ACGGAATG | 0.0826
29 | AAGAACGT | 0.101
30 | TCGCTAAA | 0.34
31 | GACCTACA | -0.18
32 | AATTTCTC | 0.0237
33 | CGTTACGA | 0.403
34 | GGTACTAC | 0.0611
35 | GTCCGTCA | -0.131
36 | ACGACAAG | 0.334
37 | GCGGCACC | -0.0132
38 | CCGTATCC | 0.337
39 | ATCGACTG | 0.076
40 | AAAGAGGT | -0.244
41 | CCGTTCGA | 0.152
42 | AGTCGTTA | 0.273
43 | ACGCTCAA | 0.0449
44 | AGCGCACG | 0.097
45 | AGCGATAT | 0.222
46 | GACGCAAA | 0.114
47 | CGCACGCA | 0.141
48 | GTACGACA | 0.48
49 | GCCACAAC | -0.055
50 | TACGTACA | 0.328

Row | Sequence | PBM E-score
51 | AGTTCGTG | 0.189
52 | ATCCGTGC | -0.0378
53 | GGTTGGAC | -0.241
54 | TCGTACGA | 0.469
55 | GTCGTAGA | 0.4
56 | AGATACTG | -0.0213
57 | ACGAGGAC | 0.42
58 | TGTAAACA | -0.0145
59 | CCTTCGTC | 0.0674
60 | AGTACGTC | 0.0542
61 | AATGTGCT | 0.00418
62 | GTAGGGGA | -0.206
63 | ACCGTATA | 0.459
64 | CACGAGGA | 0.196
65 | CGGCAACC | -0.082
66 | CGTGTTCA | 0.0358
67 | CCACGATC | 0.0737
68 | ACGACCTA | 0.384
69 | ATGAGCGG | -0.0285
70 | ACGATCGC | 0.327
71 | CACAGAAC | 0.00026
72 | ACAGACCA | -0.0504
73 | CGCTACGC | 0.138
74 | ACTCCAAC | -0.175
75 | AACGTATT | 0.229

Row | Sequence | PBM E-score
76 | ACTCACGG | 0.034
77 | CACCTTAC | -0.0784
78 | AGTGTCCG | 0.0467
79 | AACGAGCT | 0.445
80 | CTCTCTAA | -0.232
81 | ACGACCTC | 0.337
82 | ACGAGGCG | 0.431
83 | GACGAAGA | 0.0867
84 | AAGTCGTA | 0.433
85 | ACGTATTG | 0.22
86 | AGAATTGC | -0.0838
87 | AACGAGTT | 0.41
88 | CTCTCGTA | 0.457
89 | CCTACGAG | 0.339
90 | ACCTCGTA | 0.463
91 | GCTACGAA | 0.429
92 | GATCGTCC | -0.0538
93 | ACTCAACC | -0.0151
94 | ATGTATAC | 0.179
95 | CCGGTTAA | 0.132
96 | AGGCTTAA | -0.168
97 | GGGTGGAA | -0.284
98 | ACCGTCGT | 0.404
99 | GACCAGGA | -0.0856
100 | CTGCAGGA | -0.245

Row | Sequence | PBM E-score
101 | ACAGTAAC | 0.00997
102 | AGTACACC | 0.0652
103 | GTTCCAAC | 0.135
104 | CAATGGGC | -0.209
105 | ACCGTTTA | 0.432
106 | TATCGCCA | -0.0963
107 | GGACCTCA | -0.206
108 | ATTTATAC | 0.401
109 | GGTCGCAC | 0.228
110 | AGTTTACC | -0.0268
111 | ACACGAGT | 0.24
112 | AAGACGTC | 0.00719
113 | ATTATACC | 0.104
114 | CTCCACAG | -0.248
115 | AGACGGGG | -0.0581
116 | ATCGGTCG | 0.211
117 | AATAGTTG | -0.116
118 | CGTACAAG | 0.416
119 | ATCGTACG | 0.437
120 | TACTGACA | 0.0366
121 | TCTTACCA | 0.061
122 | ACGAACCG | 0.368
123 | CGATCGTC | 0.104
124 | TGAACAAA | 0.165
125 | AAACGTAT | 0.319

Row | Sequence | PBM E-score
126 | CGTTAAGC | 0.4
127 | CCGAGCTA | 0.101
128 | GAAATCTC | 0.129
129 | GATACGGA | 0.285
130 | CAGTACGG | 0.27
131 | GCGTTCAA | 0.0639
132 | AAGTACGT | 0.171
133 | ACGGCACT | 0.0515
134 | ACGCAACG | 0.308
135 | GTCTGGTA | 0.00642
136 | AATACGTA | 0.228
137 | GACGACGA | 0.0563
138 | CAAGGACA | -0.247
139 | CCGCCTAG | -0.193
140 | TATGCAGA | 0.0611
141 | AAAACGAC | 0.363
142 | CCATTTTC | -0.105
143 | ACTCATGC | -0.0706
144 | ACGTCGTG | 0.117
145 | ATACGAAG | 0.466
146 | AGCCGTAT | 0.315
147 | ACGGGGAC | 0.0581
148 | ACGCAGAT | 0.194
149 | AACGACCG | 0.407
150 | GACGATAA | 0.0921

Row | Sequence | PBM E-score
151 | AGTTCTGC | 0.17
152 | CCGAGCGG | 0.202
153 | AGCCTGGC | -0.142
154 | GAAGTCGC | 0.108
155 | CGGTCGGA | 0.0409
156 | CAACGACC | 0.278
157 | CCCCGTAG | 0.0215
158 | GGGGGTTA | -0.298
159 | ACCCTACC | -0.0742
160 | CCGTACAA | 0.4
161 | CGTACCTA | 0.441
162 | CCGTAACA | 0.2
163 | AGATAGGG | -0.127
164 | AACTGCAG | -0.0539
165 | CCATCGTA | 0.428
166 | ATAGTGCC | 0.0559
167 | GCTCAGGA | -0.107
168 | ACGAGTTG | 0.371
169 | ATATCGTC | 0.0456
170 | CATAAACG | 0.437
171 | CGAAATCG | 0.111
172 | AAAGTGTT | -0.0118
173 | ACCACAAC | 0.0744
174 | ATTATACG | 0.476
175 | AGCCTAAC | -0.0712

Row | Sequence | PBM E-score
176 | AATGGGGG | -0.268
177 | AAACGGTC | 0.293
178 | CTCGCTGA | -0.0623
179 | AGCCGTAC | 0.369
180 | ACGAGAGA | 0.353
181 | GGTACCTA | -0.1
182 | CGTACAAC | 0.434
183 | ATGAGAGA | -0.0934
184 | GTTAAACA | 0.00429
185 | GCACGTAC | 0.168
186 | GAACCGGC | -0.0167
187 | AGGGAGAT | -0.275
188 | GAAGGTTA | -0.016
189 | GGCCTCCC | -0.0791
190 | TACGAAGA | 0.444
191 | GGTTTAGA | -0.179
192 | AAACGCTG | 0.0348
193 | GTGTCGGA | 0.0575
194 | AACCGGAG | -0.0216
195 | ACGAAGCG | 0.317
196 | CTTTCGTC | 0.0061
197 | CGGTACAA | 0.214
198 | CACGAGGC | 0.171
199 | CACTCGTA | 0.458
200 | CACGAAGC | 0.0604

Row | Sequence | PBM E-score
201 | ATCGCTTA | 0.327
202 | CACGACCA | 0.0103
203 | GAGTTGAA | 0.04
204 | ACGAACCA | 0.391
205 | CATATAAG | 0.0284
206 | ACCCTACG | -0.142
207 | CTCGCAAG | 0.17
208 | CGGGAATA | 0.0624
209 | ACGTCTTC | -0.126
210 | TACGAAAA | 0.423
211 | AGACGACA | 0.0702
212 | CCTAAACA | -0.149
213 | AGTACCGC | 0.148
214 | GGTACGCA | 0.263
215 | GTAACCTA | 0.00094
216 | AAGTCGTC | 0.139
217 | GGGTACCA | -0.317
218 | CACGTATC | 0.132
219 | ATATACAA | 0.0401
